Experiment [1] has as its target Cytochrome P450 1A2 (Homo sapiens) (UniProt P05177). Briefly: p450-cyp1a2 (AID 410; calls by dose curve; also: potency is read from the fitted curve at half-maximal effect). The essentials:
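20nM CYP1A2, 100uM Luciferin-ME (=Km), 100mM KPO4; cpd 10 min RT; +NADPH regen, 60 min RT; stop/detect 20 min; luminescence. Normalized to furafylline 57 uM = full inhibition.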

Experiment [2] has as its target Glucocorticoid receptor (Homo sapiens) (UniProt P04150). Briefly: GR-GFP Redistribution (AID 450;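 active = compounds whose dose series gives a full or clear partial fitted curve of increased nuclear translocation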; also: potency is read from the fitted curve at half-maximal effect). Conditions: U2OS GR-GFP nuclear translocation, laser cytometry, 2 h.
Experiment [3] shares this target. In words: GR-EFC Redistribution (AID 451; calls by dose curve; also: potency is read from the fitted curve at half-maximal effect). As to conditions: CHO-K1 GR-EFC translocation, beta-gal luminescence, 2 h. In a few lines:
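CHO-K1 cells stably expressing nuclear-localized β-gal enzyme acceptor and GR fused C-terminally to the enzyme donor fragment; ligand-driven nuclear translocation restores β-gal by complementation. Compounds titrated up to 46 uM final, 2 h at 37 °C; luminescence read.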

Experiment [4] concerns the target Mitogen-activated protein kinase 10 (Mus musculus) (UniProt Q61831). In words: JNK3 AlphaScreen Assay (AID 530; active = well fitted curve in either direction with a large enough effect, not every such curve was filed as active;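 also: kinase came from lysate of stimulated human HepG2 cells; signal reports phosphorylation of biotinylated GST-cJun 1-79 at Ser73 with 10 µM ATP; % is scaled to controls: 0 for no effect and ±100 for the full control effect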). The essentials:
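Biotinylated GST-cJun(1-79) served as substrate for JNK3 in HepG2 lysates stimulated with IL-1beta and TNF-alpha. ATP was 10 uM final, pH 7.6. Ser73 phosphorylation was quantified by AlphaScreen (680 nm excitation).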
(Bead proximity is the source of the signal in Alpha formats.)

The target in experiment [5] is 3',5'-cyclic-AMP phosphodiesterase 4B (Homo sapiens) (UniProt Q07343). In words: qHTS Assay for Inhibitors of PDE-IV (AID 607; active = well fitted activation curve with a large enough effect in the main read-out, with a control signal flat, not every such curve was filed as active; also: % of control where 0% means no effect). In a few lines: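 Cell-based read-out of cAMP via a modified cyclic nucleotide-gated channel and membrane potential dye (535/590 nm) in HEK293 cells expressing PDE4 endogenously. Compounds tested up to 22.9 uM final; 100 uM RO 20-1724 reference.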
On the technique in general: In qHTS, concentration-response curves come from the screen itself.

Experiment [6] concerns the target Cytochrome P450 2C19 (Homo sapiens) (UniProt P33261). In words: qHTS Assay for Inhibitors and Substrates of Cytochrome P450 2C19 (AID 899). Also: nearly all actives have a fitted effect of over 60% in size. Also: potency is read from the fitted curve at half-maximal effect. The essentials: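 NADPH-dependent conversion of Luciferin-H EGE (10uM, at KM) by 5nM enzyme in 50mM KPO4, 60 min at 37C following 10 min compound preincubation. Stopped with luciferin detection buffer; luminescence read after 20 min.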

Experiment [7] in a line: qHTS Assay for Lipid Storage Modulators (AID 1519; calls by dose curve). Conditions: Drosophila S3 cells, BODIPY lipid droplet/cell ratio, laser cytometry, cells loaded with oleic acid; for activity change, negative = inhibition: at 57.5 µM (top of the series). In a few lines: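 Cells seeded at 5,000 per well were treated with compounds over a concentration series and loaded with oleic acid (400 uM, as added). Lipid droplet fluorescence (488 nm excitation, 500-530 nm channel) was read by laser-scanning cytometry and normalized to 20 uM Triacsin C.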

Experiment [8] has as its target Ubiquitin carboxyl-terminal hydrolase 1 (Homo sapiens) (UniProt O94782). Briefly: Inhibitors of USP1/UAF1: Pilot qHTS (AID 504865).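 Also: rhodamine fluorescence freed from ubiquitin-rhodamine substrate followed over time; top concentration of the series differs between compounds; % is scaled to controls: 0 for no effect and ±100 for the full control effect; nearly all actives have a fitted effect of over 35% in size.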 The essentials: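 Deubiquitinase activity followed as kinetic rhodamine fluorescence release from 150 nM Ub-Rho. 1 nM USP1/UAF1 with compound, after 15 min room-temperature preincubation, in HEPES pH 7.8 buffer containing TCEP, EDTA, BSA and Tween-20.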

Experiment [9] addresses DNA dC->dU-editing enzyme APOBEC-3G (Homo sapiens) (UniProt Q9HC16). Briefly: qHTS for inhibitors of Vif-A3G interactions: Validation (AID 588379). Also: 0% is about no effect. In a few lines: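 Yellow fluorescence (Ex 488, Em 500-530) of Vif-coexpressing HeLa A3G-eYFP cells, scanned by Acumen cytometer, reports blocked A3G degradation. Cells plated at 700/well overnight at 37 deg C before compound addition, then a further overnight compound incubation at 37 deg C.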

In experiment [10] the test system is Zika virus NS2B-NS3 protease. In words: Primary screen GU AMC qHTS for Zika virus inhibitors (AID 1347154).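 Also: 0% = no-inhibitor control and -100% = no-enzyme control; nearly all actives have a fitted effect of over 70% in size.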 In a few lines:
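Unlinked Zika NS2B hydrophilic domain/NS3 protease domain noncovalent complex (25 nM final) in 10 mM Tris-HCl pH 8.0, 0.01% Tween 20, with AMC peptide substrate. Fluorescence (ex 340, em 450 nm) change over 15 min, room temperature; percent inhibition fitted to 4-parameter Hill equation.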

The nature of experiment [11]: AP1 Signaling Pathway (AID 357; active = well fitted curve in either direction with a large enough effect, not every such curve was filed as active;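 also: ME-180 reporter cells stimulated with EGF at its EC50 level; % is scaled to controls: 0 for no effect and ±100 for the full control effect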). As to conditions: ME-180 AP-1-bla reporter, EGF-induced, beta-lactamase ratio, 5 h; at 38 µM (top of the series). In a few lines: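 AP-1-bla ME-180 cells, Opti-MEM + 0.5% dialyzed FBS, plated overnight 37 °C. Cpd titration + EC50 EGF, 5 h 37 °C. CCF4 2.5 h RT; ex 405, em 460/530 ratio → %activity, AC50.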
Experiment [12] in a line: NFAT Signaling Pathway (AID 444; active = well fitted curve in either direction with a large enough effect, not every such curve was filed as active;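 also: carbachol stimulus at about its EC50 of 1 µM final; % is scaled to controls: 0 for no effect and ±100 for the full control effect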). Conditions: Jurkat NFAT-bla M1, carbachol, beta-lactamase ratio, 5 h; at 38 µM (top of the series). In a few lines: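 Jurkat cells carrying an NFAT-driven β-lactamase reporter and co-transfected muscarinic M1 receptor were treated with compound plus carbachol (1 uM final, an EC50 level) for 5 h at 37 °C. CCF4 loading followed for 1 h at RT; 460/530 nm ratio gave %activity.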

The nature of experiment [13]: Stat Signaling Pathway (AID 446; active = well fitted curve in either direction with a large enough effect, not every such curve was filed as active;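 also: ME-180 cervical cancer cells given 40 pM IL-6 alongside compound; SIE-controlled beta-lactamase reporter measured as 460/530 nm FRET emission ratio; % is scaled to controls: 0 for no effect and ±100 for the full control effect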). Conditions: ME-180 (cervical carcinoma) SIE beta-lactamase reporter, IL-6 stimulated, 5 h; at 38 µM (top of the series). The essentials: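 FRET read-out (405 nm excitation, 460/530 nm emission) of a beta-lactamase reporter under a STAT-inducible element in ME-180 cervical carcinoma cells. Cells with compound receive 40 pM IL-6 for 5 h. Values are normalised to AC90 stimulation and AC90 JAK-inhibitor controls.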

Experiment [14] concerns the target Guanine nucleotide-binding protein G(i) subunit alpha-1 (Homo sapiens) (UniProt P63096). In words: qHTS Assay for Inhibitors of RGS12 GoLoco Motif Activity (Green Fluorophore) (AID 879).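 Also: 0% = labeled peptide with Gαi1 and full inhibition = labeled peptide alone without protein; negative values mean loss of peptide binding seen as reduced polarization.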 The essentials:
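A drop in FITC polarization marked displacement of the FITC-tagged RGS12 GoLoco peptide (10 nM) from Gαi1 (50 nM). Compounds were incubated 10 min at room temperature in Tris pH 7.5 buffer containing 150 mM NaCl, 0.1 mM GDP and 0.05% NP40; unlabeled peptide titration served as control.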

For experiment [15], the target named is Pyruvate kinase (Leishmania mexicana) (UniProt Q27686). Briefly: qHTS Validation Assay for Inhibitors of Leishmania Mexicana Pyruvate Kinase (AID 945).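 Also: 0% = DMSO only neutral control wells.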 The essentials: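 Mutant LmPYK (E451W), 0.2 nM, plus 0.5 mM PEP and 0.1 mM ADP in 50 mM imidazole pH 7.2 containing 0.01% Tween 20 and 0.05% BSA. Incubated 1 h at room temperature; luminescence via PKLight, normalized to DMSO.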

Experiment [16] has as its target Cytochrome P450 2D6 (Homo sapiens) (UniProt P10635). In words: qHTS Assay for Inhibitors and Substrates of Cytochrome P450 2D6 (AID 891). Also: potency is read from the fitted curve at half-maximal effect; nearly all actives have a fitted effect of over 60% in size. The essentials: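 Luminescent read-out of luciferin formed by 5 nM human CYP2D6 demethylating 30 uM Luciferin-ME EGE (Km level) over 60 min at room temperature after NADPH regeneration addition. Data normalized to full inhibition by 1.43 uM quinidine.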

For experiment [17], the target named is Cytochrome P450 3A4 (Homo sapiens) (UniProt P08684). In words: qHTS Assay for Activators of Cytochrome P450 3A4 (AID 885). Also: nearly all actives have a fitted effect of over 65% in size. In a few lines:
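Luminescent readout of luciferin formed from 25 uM Luciferin-PPXE (KM level) by 20 nM CYP3A4 in 200 mM KPO4, with 60 min NADPH-driven reaction at room temperature after 10 min compound exposure. Ketoconazole (57 uM) defined 100% inhibition.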

The nature of experiment [18]: Primary qHTS for small molecule stabilizers of the endoplasmic reticulum resident proteome: Secreted ER Calcium Modulated Protein (SERCaMP) assay (AID 1508630). Also: % is scaled to controls: 0 for no effect and ±100 for the full control effect. The essentials:
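The SH-SY5Y reporter protocol was run at 3 concentrations up to 38.3 uM (primary) or 11 concentrations (follow-up): 16 h compound, 100 nM thapsigargin for 4 h, then extracellular luciferase luminescence.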

The target in experiment [19] is Cytochrome P450 2C9 (Homo sapiens) (UniProt P11712). In words: qHTS Assay for Inhibitors and Substrates of Cytochrome P450 2C9 (AID 883). Also: potency is read from the fitted curve at half-maximal effect; nearly all actives have a fitted effect of over 60% in size. The essentials: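 A luminogenic readout tracked human CYP2C9 (10nM) converting deoxyluciferin (100uM, at KM) in 25mM KPO4 during 60 min at 37C with regenerated NADPH. Values normalized to 57uM sulphaphenazole as complete inhibition.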

The mark [20] stands for this setting: measured here: cell count channel max response.
Where [21] appears, read: measured here: lipid channel max response.

Each structure is given as a SMILES string. Results filed as inconclusive are left out. Calls of active or inactive are those of the source. Unless noted, calls follow the shape of the dose curve; as a rule, active = well fitted curve in the direction sought with a large enough effect; inconclusive = small, poorly fitted or top-dose-only effect, or another doubt; inactive = no such curve, though single readings can be large; an effect the other way counts as inactive or inconclusive.

Chain of 3',5'-cyclic-AMP phosphodiesterase 4B (Homo sapiens) (Q07343 whole entry, looked up): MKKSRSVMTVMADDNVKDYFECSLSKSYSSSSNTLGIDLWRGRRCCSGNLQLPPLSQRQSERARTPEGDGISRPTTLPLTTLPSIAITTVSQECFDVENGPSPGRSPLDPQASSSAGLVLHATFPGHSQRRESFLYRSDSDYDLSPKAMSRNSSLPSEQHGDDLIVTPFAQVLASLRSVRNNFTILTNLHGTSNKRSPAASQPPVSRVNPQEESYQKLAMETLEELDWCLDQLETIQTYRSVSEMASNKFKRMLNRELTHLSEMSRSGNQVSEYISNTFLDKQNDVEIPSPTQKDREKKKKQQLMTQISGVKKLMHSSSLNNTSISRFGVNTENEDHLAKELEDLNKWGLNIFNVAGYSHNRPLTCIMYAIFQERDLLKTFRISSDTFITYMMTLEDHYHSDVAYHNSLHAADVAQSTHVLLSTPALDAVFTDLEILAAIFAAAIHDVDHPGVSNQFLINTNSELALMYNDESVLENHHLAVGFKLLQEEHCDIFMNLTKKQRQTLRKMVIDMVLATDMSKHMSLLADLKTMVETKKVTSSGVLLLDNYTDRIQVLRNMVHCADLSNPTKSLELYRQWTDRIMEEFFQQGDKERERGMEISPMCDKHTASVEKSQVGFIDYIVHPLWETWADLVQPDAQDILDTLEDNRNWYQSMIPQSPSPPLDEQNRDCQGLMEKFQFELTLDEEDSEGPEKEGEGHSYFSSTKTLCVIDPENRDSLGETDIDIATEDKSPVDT
Chain of Ubiquitin carboxyl-terminal hydrolase 1 (Homo sapiens) (O94782 whole entry, looked up): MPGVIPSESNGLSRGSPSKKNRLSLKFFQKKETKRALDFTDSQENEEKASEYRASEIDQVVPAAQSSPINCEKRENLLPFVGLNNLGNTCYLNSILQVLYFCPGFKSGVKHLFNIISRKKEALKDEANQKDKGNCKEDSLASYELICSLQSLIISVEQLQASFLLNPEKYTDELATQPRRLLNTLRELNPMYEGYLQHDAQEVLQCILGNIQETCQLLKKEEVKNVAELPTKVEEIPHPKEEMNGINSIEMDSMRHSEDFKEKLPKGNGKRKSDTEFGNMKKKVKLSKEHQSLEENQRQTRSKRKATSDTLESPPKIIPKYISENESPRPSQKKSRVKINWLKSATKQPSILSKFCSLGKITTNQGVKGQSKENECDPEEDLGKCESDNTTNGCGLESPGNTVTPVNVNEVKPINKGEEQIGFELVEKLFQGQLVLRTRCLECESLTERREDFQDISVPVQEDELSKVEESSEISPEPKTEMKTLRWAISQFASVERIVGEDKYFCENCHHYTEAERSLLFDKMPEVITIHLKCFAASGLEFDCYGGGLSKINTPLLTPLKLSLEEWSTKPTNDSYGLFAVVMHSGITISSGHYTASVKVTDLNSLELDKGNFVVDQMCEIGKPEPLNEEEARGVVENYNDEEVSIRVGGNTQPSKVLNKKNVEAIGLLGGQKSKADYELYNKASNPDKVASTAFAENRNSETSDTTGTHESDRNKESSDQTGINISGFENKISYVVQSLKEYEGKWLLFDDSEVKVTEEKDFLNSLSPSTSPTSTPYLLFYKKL
Chain of DNA dC->dU-editing enzyme APOBEC-3G (Homo sapiens) (Q9HC16 whole entry, looked up): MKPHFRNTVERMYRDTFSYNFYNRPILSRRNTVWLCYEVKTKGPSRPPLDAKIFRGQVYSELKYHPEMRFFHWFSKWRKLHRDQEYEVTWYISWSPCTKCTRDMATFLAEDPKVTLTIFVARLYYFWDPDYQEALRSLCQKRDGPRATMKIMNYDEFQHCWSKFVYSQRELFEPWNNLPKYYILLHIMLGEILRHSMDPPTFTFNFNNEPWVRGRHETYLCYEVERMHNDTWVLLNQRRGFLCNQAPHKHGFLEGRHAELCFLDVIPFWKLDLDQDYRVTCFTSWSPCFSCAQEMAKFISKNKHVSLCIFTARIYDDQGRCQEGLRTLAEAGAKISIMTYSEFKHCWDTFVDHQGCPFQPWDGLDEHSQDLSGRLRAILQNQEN
Chain of Glucocorticoid receptor (Homo sapiens) (P04150 whole entry, looked up): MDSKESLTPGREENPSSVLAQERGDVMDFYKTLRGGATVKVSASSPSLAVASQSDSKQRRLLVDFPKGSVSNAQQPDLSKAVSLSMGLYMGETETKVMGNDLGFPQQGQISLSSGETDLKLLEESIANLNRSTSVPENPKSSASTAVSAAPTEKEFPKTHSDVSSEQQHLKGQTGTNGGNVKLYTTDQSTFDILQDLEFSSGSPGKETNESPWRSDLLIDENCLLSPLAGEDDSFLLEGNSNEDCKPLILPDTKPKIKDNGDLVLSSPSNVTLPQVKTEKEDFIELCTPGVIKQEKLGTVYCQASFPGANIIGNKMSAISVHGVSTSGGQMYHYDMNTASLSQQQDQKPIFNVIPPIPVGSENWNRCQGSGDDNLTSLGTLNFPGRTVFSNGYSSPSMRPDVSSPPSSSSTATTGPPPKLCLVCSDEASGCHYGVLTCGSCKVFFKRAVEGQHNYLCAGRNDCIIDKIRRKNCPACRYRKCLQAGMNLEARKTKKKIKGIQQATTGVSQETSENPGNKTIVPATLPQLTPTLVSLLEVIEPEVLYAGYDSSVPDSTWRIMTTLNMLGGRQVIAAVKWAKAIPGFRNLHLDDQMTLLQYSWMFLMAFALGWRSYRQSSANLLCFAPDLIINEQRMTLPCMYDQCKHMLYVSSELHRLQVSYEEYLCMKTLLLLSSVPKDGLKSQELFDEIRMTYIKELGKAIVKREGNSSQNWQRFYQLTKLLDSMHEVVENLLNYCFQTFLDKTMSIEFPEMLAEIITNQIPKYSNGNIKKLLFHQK
Chain of Cytochrome P450 1A2 (Homo sapiens) (P05177 whole entry, looked up): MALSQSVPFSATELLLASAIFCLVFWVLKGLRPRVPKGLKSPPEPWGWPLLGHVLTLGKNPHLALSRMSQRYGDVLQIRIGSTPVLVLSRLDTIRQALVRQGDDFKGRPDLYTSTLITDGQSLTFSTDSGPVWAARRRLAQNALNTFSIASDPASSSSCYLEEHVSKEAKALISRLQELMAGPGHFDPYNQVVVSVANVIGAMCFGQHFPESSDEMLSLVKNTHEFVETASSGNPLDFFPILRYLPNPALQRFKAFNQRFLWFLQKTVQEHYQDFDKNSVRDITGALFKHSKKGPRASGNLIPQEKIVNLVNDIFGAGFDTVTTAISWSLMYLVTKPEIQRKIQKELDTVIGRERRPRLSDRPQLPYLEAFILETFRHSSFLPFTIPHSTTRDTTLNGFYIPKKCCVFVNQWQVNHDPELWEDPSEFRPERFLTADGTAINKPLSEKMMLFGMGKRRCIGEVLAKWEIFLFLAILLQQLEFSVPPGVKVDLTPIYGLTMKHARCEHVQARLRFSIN
Chain of Cytochrome P450 2C19 (Homo sapiens) (P33261 whole entry, looked up): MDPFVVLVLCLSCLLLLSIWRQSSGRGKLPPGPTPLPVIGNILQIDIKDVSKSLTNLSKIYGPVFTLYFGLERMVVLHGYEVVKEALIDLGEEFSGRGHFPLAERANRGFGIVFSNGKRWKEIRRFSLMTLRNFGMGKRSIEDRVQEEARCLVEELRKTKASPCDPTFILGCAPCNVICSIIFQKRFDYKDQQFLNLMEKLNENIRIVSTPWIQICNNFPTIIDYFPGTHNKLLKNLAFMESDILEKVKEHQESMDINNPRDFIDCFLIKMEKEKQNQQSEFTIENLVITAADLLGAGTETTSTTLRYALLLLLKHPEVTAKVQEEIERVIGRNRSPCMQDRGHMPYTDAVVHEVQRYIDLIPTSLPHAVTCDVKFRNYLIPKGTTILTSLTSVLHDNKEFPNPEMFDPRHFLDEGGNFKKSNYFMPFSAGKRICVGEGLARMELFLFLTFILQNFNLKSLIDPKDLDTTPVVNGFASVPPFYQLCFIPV
Chain of Guanine nucleotide-binding protein G(i) subunit alpha-1 (Homo sapiens) (P63096 whole entry, looked up): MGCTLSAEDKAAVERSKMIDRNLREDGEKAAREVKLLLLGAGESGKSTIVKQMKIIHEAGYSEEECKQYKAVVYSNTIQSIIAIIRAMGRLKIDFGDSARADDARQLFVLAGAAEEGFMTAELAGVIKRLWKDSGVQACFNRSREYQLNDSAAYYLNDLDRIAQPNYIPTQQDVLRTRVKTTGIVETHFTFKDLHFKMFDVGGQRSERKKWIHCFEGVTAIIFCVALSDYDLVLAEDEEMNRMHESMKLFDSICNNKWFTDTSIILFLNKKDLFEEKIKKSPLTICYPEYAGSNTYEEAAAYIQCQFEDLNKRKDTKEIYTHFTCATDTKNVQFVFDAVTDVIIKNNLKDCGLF
Chain of Cytochrome P450 2C9 (Homo sapiens) (P11712 whole entry, looked up): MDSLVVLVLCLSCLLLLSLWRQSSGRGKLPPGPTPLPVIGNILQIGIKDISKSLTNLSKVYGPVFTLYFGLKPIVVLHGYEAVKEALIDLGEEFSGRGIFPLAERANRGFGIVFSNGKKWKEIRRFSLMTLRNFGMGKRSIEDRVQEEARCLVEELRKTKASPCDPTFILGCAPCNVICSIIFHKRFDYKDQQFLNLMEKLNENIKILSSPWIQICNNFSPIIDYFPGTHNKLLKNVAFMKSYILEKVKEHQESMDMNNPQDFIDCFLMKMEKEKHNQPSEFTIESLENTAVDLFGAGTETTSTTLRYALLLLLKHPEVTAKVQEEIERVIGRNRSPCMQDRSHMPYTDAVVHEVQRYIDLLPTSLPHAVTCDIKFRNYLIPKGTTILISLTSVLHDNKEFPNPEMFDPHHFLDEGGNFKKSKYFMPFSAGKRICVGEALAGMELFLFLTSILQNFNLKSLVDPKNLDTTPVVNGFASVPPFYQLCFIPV

As to `CCNCCCNCCCNCCCNCC`, the Potency result in [1], in experiment [4], in experiment [5], in [6], in [8] and in experiment [9] was “inactive” throughout. The Potency entry in experiment [10] is “inactive”. Besides, the Potency in [2] and in experiment [3] was > 46 µM (inactive) in each case. Moreover, in experiment [7], the activity change, negative = inhibition is -4.07% (inactive). Moreover, the values for the max response in experiment [7] (setting [20]) and in [7] (setting [21]) were -26.1% and -12.2%, respectively.

Regarding `CC(=O)N[C@@H](C(=O)O)C(C)(C)SN=O`, the activity change, negative = inhibition in experiment [11] was -1.8% (inactive); in [12], 9.84% (inactive); in experiment [7] it was 9.07% (inactive). Also, the Potency result in experiment [1], in experiment [4], in [5], in experiment [15], in experiment [9] and in [10] was “inactive” each time. In addition, in experiment [13], the activity, negative = inhibition was 2.94% (inactive). Further, the Potency in experiment [2] and in experiment [3] was > 46 µM (inactive) throughout. For the same molecule, in [14], the molecule was called inactive. The max response was 15.4% in experiment [7] (setting [20]) and 28.4% in [7] (setting [21]).

For the molecule `OC[C@H]1NC[C@H](O)[C@@H](O)[C@H]1O`, the Potency entry in experiment [1], in experiment [4], in experiment [5], in [8], in [9] and in experiment [10] was “inactive” each time. Further, the Potency in experiment [2] and in experiment [3] was > 46 µM (inactive) in each case. In addition, the activity change, negative = inhibition in experiment [7] is -0.744% (inactive). The max response in [7] (setting [20]) worked out at 30%; in [7] (setting [21]), 27.8%.

On to `CCCn1c(=O)c2[nH]c(-c3ccc(OCC(=O)Nc4ccc(C(C)=O)cc4)cc3)nc2n(CCC)c1=O`, for which the Potency in experiment [2] and in [3] was > 46 µM (inactive) throughout. Moreover, the Potency entry in [4], in experiment [8], in experiment [9] and in experiment [10] was “inactive” throughout. For the same molecule, in experiment [7], the activity change, negative = inhibition was 5.04% (inactive). In addition, the max response in [7] (setting [20]) came to 6.38%; in experiment [7] (setting [21]), 10.1%.

Take `N[C@@H](Cn1cc(I)c(=O)n(Cc2ccc(C(=O)O)cc2)c1=O)C(=O)O`: the Potency is 31.6 µM (active) in [1], > 46 µM (inactive) in [2], > 46 µM (inactive) in [3] and 2.51 µM (active) in experiment [16]. Also, the Potency result in [4], in experiment [8], in [9] and in experiment [10] was “inactive” each time. Moreover, the activity change, negative = inhibition in experiment [7] is 2.45% (inactive). For the same molecule, the max response was found to be 4.58% in [7] (setting [20]) and 1.43% in experiment [7] (setting [21]).

As for `OC(CN1CCNCC1)Cn1c2ccc(Br)cc2c2cc(Br)ccc21` (stereo unspecified), the Potency entry in experiment [17], in [10] and in [18] was “inactive” in each case.

With `Nc1nc(Nc2ccccc2)nc2c1ncn2[C@@H]1O[C@@H](CO)[C@H](O)[C@H]1O`, the Potency in experiment [2] is > 46 µM (inactive); in [3], > 46 µM (inactive); in [19], 0.794 µM (active); in experiment [6], 0.631 µM (active). In addition, the activity change, negative = inhibition in experiment [7] was -4.73% (inactive). In addition, the max response in [7] (setting [20]) was -2.49%; in [7] (setting [21]), -4.59%. Besides, the Potency entry in experiment [9] and in experiment [10] was “inactive” throughout.

Turning to `N[C@@H](C(=O)O)c1ccc(C(=O)O)cc1`, the Potency entry in experiment [1], in experiment [4], in [5], in experiment [8], in [9] and in [10] was “inactive” each time. The Potency in experiment [2] and in [3] was > 46 µM (inactive) each time. For the same molecule, in experiment [7], the activity change, negative = inhibition is 5.37% (inactive). For the same molecule, the max response came to 10.8% in experiment [7] (setting [20]) and 17.4% in experiment [7] (setting [21]).

The record behind these values is PubChem BioAssay (NCATS).
